Measurements published in the supplement of paper PMC6992640.
Counter-ions that a name gives are not always drawn. ± gives the standard deviation of the averaged measurements.

Tests used:
Assay in all cases: cell viability (% of vehicle); higher = less cytotoxic
[1] = tested on: HCI01 (cells of a triple-negative basal-like breast cancer xenograft); details: 1 µM; 72 h
[2] = tested on: UCD52 (cells of a triple-negative basal-like breast cancer xenograft); details: 1 µM; 72 h
[3] = tested on: WHIM2 (cells of a triple-negative basal-like breast cancer xenograft); details: 1 µM; 72 h
[4] = tested on: WHIM30 (cells of a triple-negative basal-like breast cancer xenograft); details: 1 µM; 72 h
[5] = tested on: HCI01; details: 10 µM; 72 h
[6] = tested on: HCI03 (cells of an ER-positive luminal breast cancer xenograft); details: 10 µM; 72 h
[7] = tested on: HCI09 (cells of a triple-negative luminal androgen receptor type breast cancer xenograft); details: 10 µM; 72 h
[8] = tested on: HCI11 (cells of an ER-positive luminal breast cancer xenograft); details: 10 µM; 72 h
[9] = tested on: HCI16 (cells of a triple-negative basal-like breast cancer xenograft); details: 10 µM; 72 h
[10] = tested on: UCD52; details: 10 µM; 72 h
[11] = tested on: WHIM2; details: 10 µM; 72 h
[12] = tested on: WHIM30; details: 10 µM; 72 h
[13] = tested on: HCI13 (cells of an ER-positive luminal breast cancer xenograft); details: 10 µM; 72 h

Row | Compound | cell viability [1] | cell viability [2] | cell viability [3] | cell viability [4] | cell viability [5] | cell viability [6] | cell viability [7] | cell viability [8] | cell viability [9] | cell viability [10] | cell viability [11] | cell viability [12] | cell viability [13]
1 | CC(C)C1=CC(=C2NNC(=O)N2c2ccc3c(ccn3C)c2)C(=O)C=C1O [Ganetespib (STA-9090)] | 83.9 | 46.6 | 55.2 | 138 | 59.1 ± 28 | 53.9 | 25.3 ± 2 | 36.5 | 68.2 | 48.6 ± 9.8 | 95 ± 7.9 | 96.6 ± 1.9 | 
2 | O=C(NN=Cc1ccc([N+](=O)[O-])o1)c1ccc(O)cc1 [Nifuroxazide] | 78.8 | 91.1 | 95.3 | 77.5 | 63.5 ± 47 | 128 | 37 ± 17 | 82 | 91.7 | 62.2 ± 28 | 94.9 ± 15 | 79.2 ± 5.8 | 62.8 ± 15
3 | CC(O)C(=O)O.CCOc1ccc2nc3cc(N)ccc3c(N)c2c1.O [Ethacridine lactate monohydrate] | 83.7 | 95.6 | 58.8 | 68.3 | 57.6 ± 15 | 41.6 | 24.4 ± 4.4 | 36.3 |  | 158 ± 32 | 49.6 ± 8.4 | 76.2 ± 3 | 57.4 ± 17
4 | Br.Cc1ccc(Sc2ccccc2N2CCNCC2)c(C)c1 | 113 | 71.2 | 102 | 80.6 | 28 ± 3 | 44.4 | 17.5 ± 4 | 76.7 | 35.3 | 23.6 ± 4.2 | 33.9 ± 14 | 26.9 ± 4.6 | 39.1 ± 6.4
5 | C[C@H]1O[C@@H](O[C@H]2[C@@H](O)C[C@H](O[C@H]3[C@@H](O)C[C@H](O[C@H]4CC[C@@]5(C)[C@H](CC[C@@H]6[C@@H]5C[C@@H](O)[C@]5(C)[C@@H](C7=CC(=O)OC7)CC[C@]65O)C4)O[C@@H]3C)O[C@@H]2C)C[C@H](O)[C@@H]1O [Digoxin] | 50.6 | 25.3 | 138 | 25.7 | 35.2 ± 3 | 97.9 | 40.1 ± 17 | 69.2 | 45.8 | 66.6 ± 8.6 | 66.4 ± 7.6 | 41.4 ± 1.1 | 
6 | CN1CCC(COc2cnc(-c3cccc(Cn4nc(-c5cccc(C#N)c5)ccc4=O)c3)nc2)CC1 | 83.2 | 79.2 | 97.8 | 79.6 | 87.4 ± 46 | 45.7 | 15.5 ± 4.2 | 57.6 |  | 28 ± 5.6 | 34.3 ± 2.1 | 65.8 ± 4.3 | 72.4 ± 35
7 | C=CC(=O)Nc1cc(Nc2nccc(-c3cn(C)c4ccccc34)n2)c(OC)cc1N(C)CCN(C)C | 57.6 | 63 | 52.7 | 61.8 | 41.7 ± 1 | 39.9 | 50.4 ± 36 | 61.3 | 60.7 | 30.1 ± 0.95 | 44.5 ± 7.7 | 41.7 ± 1.9 | 51.7 ± 3.8
8 | COc1nc2ccc(Br)cc2cc1[C@@H](c1ccccc1)[C@@](O)(CCN(C)C)c1cccc2ccccc12 [Bedaquiline fumarate] | 90.7 | 108 | 97.8 | 99.8 | 79.1 ± 18 | 75.7 | 64.5 ± 22 | 80.3 | 87 | 42.6 ± 0.72 | 48.7 ± 2.1 | 70 ± 2.9 | 116.1 ± 1.1
9 | COC(=O)NC(C(=O)N1CCCC1c1ncc(-c2ccc(-c3ccc(-c4cnc(C5CCCN5C(=O)C(NC(=O)OC)C(C)C)[nH]4)cc3)cc2)[nH]1)C(C)C (stereo unspecified) | 85.1 | 82.6 | 93.7 | 82.8 | 79.8 ± 2.9 | 99.6 | 42.7 ± 35 | 72.6 | 87.2 | 62.3 ± 1.2 | 58.8 ± 6.8 | 102 ± 11 | 131 ± 110
10 | CCN(CC)CCNC(=O)c1c(C)[nH]c(C=C2C(=O)Nc3ccc(F)cc32)c1C [Sunitinib] | 81.1 | 73 | 66 | 86.7 | 106 ± 39 | 134 | 71.8 ± 35 | 134 | 125 | 61.8 ± 3.4 | 104 ± 68 | 37.9 ± 7.1 | 
11 | CCCNC(C)C(=O)Nc1ccccc1C (stereo unspecified) [Prilocaine] |  |  |  |  | 77.2 ± 50 | 145 | 102 ± 1.6 | 92 | 108 | 79.7 ± 1.1 | 98.7 ± 19 |  | 119.7 ± 0.81
12 | COc1cc(Cc2cnc(N)nc2N)cc(OC)c1OC [Trimethoprim] |  |  |  |  | 78.3 ± 37 | 144 | 91.1 ± 7.9 | 93 | 120 | 95.4 ± 7.4 | 118 ± 7.3 |  | 117 ± 22
13 | Cc1nc(=O)c2cc(CN(C)c3ccc(C(=O)NC(CCC(=O)O)C(=O)O)s3)ccc2[nH]1 (stereo unspecified) [Raltitrexed] |  |  |  |  | 93.9 ± 5.5 | 122 | 104 ± 27 | 86.9 | 99 | 106 ± 4 | 116 ± 2 |  | 95.59 ± 0.3
14 | COc1ccc2cc(CCC(C)=O)ccc2c1 [Nabumetone] |  |  |  |  | 170 ± 32 | 172 | 200 ± 62 | 141 | 136 | 151 ± 25 | 117 ± 11 |  | 199 ± 10
15 | Cc1c(OCC(F)(F)F)ccnc1CS(=O)c1nc2ccccc2[n-]1.[Na+] (stereo unspecified) [Lansoprazole sodium] |  |  |  |  | 181 ± 1.4 | 145 | 124 ± 9 | 163 | 152 | 138.2 ± 0.31 | 143 ± 9.9 |  | 135 ± 5.7
16 | CCc1cnn2c(NCc3ccc[n+]([O-])c3)cc(N3CCCCC3CCO)nc12 (stereo unspecified) | 46.8 | 29.2 | 38.1 | 34.9 | 38.1 ± 3.4 |  | 62.5 ± 35 | 72.6 | 92.9 | 42.1 ± 6.4 | 48.7 ± 12 | 66.2 ± 6.1 | 

Row | Compound | cell viability [1] | cell viability [2] | cell viability [3] | cell viability [4] | cell viability [5] | cell viability [6] | cell viability [7] | cell viability [8] | cell viability [9] | cell viability [10] | cell viability [11] | cell viability [12] | cell viability [13]
17 | CCN(CC)C(=O)C1(c2ccccc2)CC1CN.Cl (stereo unspecified) [Milnacipran HCl] |  |  |  |  | 68.6 ± 44 | 137 | 96.4 ± 9.2 | 98.1 | 105 | 86.4 ± 1.7 | 93.8 ± 47 |  | 127 ± 14
18 | NC(=O)c1ncn(C2OC(CO)C(O)C2O)n1 (stereo unspecified) [Ribavirin] |  |  |  |  | 72.7 ± 49 | 148 | 92.7 ± 2.2 | 93.7 | 110 | 96.4 ± 6.9 | 99.1 ± 46 |  | 118 ± 9.9
19 | CCOC(=O)c1c(C)n(C)c2ccc(O)cc12 [Mecarbinate] |  |  |  |  | 72.1 ± 43 | 152 | 111 ± 4.2 | 90.9 | 115 | 87.3 ± 3.8 | 99.6 ± 22 |  | 135 ± 14
20 | COc1ncc(-c2ccc3nccc(-c4ccnnc4)c3c2)cc1NS(=O)(=O)c1ccc(F)cc1F | 53 | 23.2 | 31.9 | 48 | 64.11 ± 0.34 | 65.6 | 26.64 ± 0.21 | 70.3 | 147 | 43.4 ± 1 | 49.7 ± 7.6 | 42.9 ± 2.3 | 
21 | COc1ccc(Cl)cc1C(=O)NCCc1ccc(S(=O)(=O)NC(=O)NC2CCCCC2)cc1 [Glibenclamide] |  |  |  |  | 103 ± 13 | 151 | 93.7 ± 16 | 93.2 | 110 | 119 ± 3.5 | 134.7 ± 0.95 |  | 108.2 ± 0.86
22 | CCC1OC(=O)CC(O)C(C)C(OC2OC(C)C(OC3CC(C)(O)C(O)C(C)O3)C(N(C)C)C2O)C(CC=O)CC(C)C(=O)C=CC(C)=CC1COC1OC(C)C(O)C(OC)C1OC.O=C(O)C(O)C(O)C(=O)O (stereo unspecified) [Tylosin tartrate] |  |  |  |  | 75.1 ± 40 | 165 | 88.2 ± 5.5 | 82.3 | 126 | 85.2 ± 5.8 | 110.8 ± 0.8 |  | 97.3 ± 33
23 | CC[C@@]1(O)C(=O)OCc2c1cc1n(c2=O)Cc2cc3c(CN(C)C)c(O)ccc3nc2-1.Cl [Topotecan HCl] | 65.4 | 93.4 | 49.6 | 41.7 | 38 ± 13 |  | 35.2 ± 10 | 51.9 | 69.1 | 42 ± 7.3 | 43.7 ± 2.5 | 82.1 ± 9.8 | 54.7 ± 1.9
24 | O=c1[nH]cc(F)c(=O)[nH]1 [Fluorouracil (Adrucil)] |  |  |  |  | 136 ± 18 | 112 | 75.1 ± 7.2 | 167 | 151 | 139.3 ± 0.23 | 106 ± 20 |  | 81.1 ± 6
25 | CC(=O)NC1C(N=C(N)N)C=C(C(=O)O)OC1C(O)C(O)CO (stereo unspecified) [Zanamivir] |  |  |  |  | 82.4 ± 58 | 156 | 96 ± 12 | 90.8 | 113 | 90.4 ± 1.5 | 106 ± 31 |  | 108 ± 2.3
26 | CN1CCN(CCCN2c3ccccc3Sc3ccc(Cl)cc32)CC1 [Prochlorperazine] |  |  |  |  | 113 ± 3 | 118 | 98.8 ± 8.7 | 91.1 | 92.1 | 63.7 ± 7.7 | 74.7 ± 5 |  | 128 ± 17
27 | C1=C\COCc2cc(ccc2OCCN2CCCC2)Nc2nccc(n2)-c2cccc(c2)COC/1 [Pacritinib] | 70.5 | 49.1 | 77.3 | 47.3 | 28.9 ± 7.5 |  | 25.9 ± 3.1 | 131 | 133 | 35.1 ± 1.6 | 49.9 ± 4.6 | 50.7 ± 17 | 50.7 ± 7
28 | CCC1(c2ccccc2)C(=O)NCNC1=O [Primidone] |  |  |  |  | 78.1 ± 54 | 162 | 105 ± 2.9 | 90.6 | 121 | 85.1 ± 8.9 | 100 ± 33 |  | 134.7 ± 0.7
29 | OCCN1CC(O)C(O)C(O)C1CO (stereo unspecified) [Miglitol] |  |  |  |  | 68.9 ± 43 | 136 | 99.2 ± 8.7 | 92.4 | 116 | 86.2 ± 7.9 | 95.7 ± 50 |  | 113 ± 0.17
30 | CS(=O)(=O)CCNCc1ccc(-c2ccc3ncnc(Nc4ccc(OCc5cccc(F)c5)c(Cl)c4)c3c2)o1 [Lapatinib] |  |  |  |  | 112 ± 63 | 45.4 | 39.3 ± 17 | 98.8 | 168 | 51.2 ± 3.6 | 40.7 ± 5.3 |  | 42.2 ± 0.47
31 | CCCc1cc(=O)[nH]c(=S)[nH]1 [Propylthiouracil] |  |  |  |  | 70.4 ± 44 | 153 | 100 ± 12 | 97.8 | 120 | 91.2 ± 3.8 | 100 ± 38 |  | 143 ± 30
32 | NS(=O)(=O)c1cc2c(cc1Cl)NC(C(Cl)Cl)NS2(=O)=O (stereo unspecified) [Trichlormethiazide] |  |  |  |  | 104 ± 57 | 164 | 98.053 ± 0.0031 | 89.9 | 186 | 142 ± 9.3 | 141 ± 8.7 |  | 129.2 ± 0.42
